# POLI inh: blocks human DNA polymerase iota activity | Q9UNA4 | Pol iota fluorescent replication assay, 10 min | Potency, µM (top dose mostly 115 µM), for the others: at the top dose activity, negative = inhibition, usual class: inhibitors | 390,000 compounds, 1% hits
#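 Fluorescent replication assay read twice, at 0 min and 10 min after adding 50 nM (final) substrate. Enzyme (10 nM) and compounds were first incubated 15 min at room temperature; enzyme-free buffer wells were negative controls.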
# Pol eta inh-1: blocks human DNA polymerase eta activity | Potency, µM (top dose mostly 114 µM), inactives show top-dose activity change, negative = inhibition, actives largely listed as inhibitors | 390,000 compounds, 1.2% hits | Q9Y253 | recombinant Pol eta, fluorescent DNA replication assay | AID 588591; also: % is scaled to controls: 0 for no effect and ±100 for the full control effect
# Target sequence (Q9Y253 whole entry, looked up): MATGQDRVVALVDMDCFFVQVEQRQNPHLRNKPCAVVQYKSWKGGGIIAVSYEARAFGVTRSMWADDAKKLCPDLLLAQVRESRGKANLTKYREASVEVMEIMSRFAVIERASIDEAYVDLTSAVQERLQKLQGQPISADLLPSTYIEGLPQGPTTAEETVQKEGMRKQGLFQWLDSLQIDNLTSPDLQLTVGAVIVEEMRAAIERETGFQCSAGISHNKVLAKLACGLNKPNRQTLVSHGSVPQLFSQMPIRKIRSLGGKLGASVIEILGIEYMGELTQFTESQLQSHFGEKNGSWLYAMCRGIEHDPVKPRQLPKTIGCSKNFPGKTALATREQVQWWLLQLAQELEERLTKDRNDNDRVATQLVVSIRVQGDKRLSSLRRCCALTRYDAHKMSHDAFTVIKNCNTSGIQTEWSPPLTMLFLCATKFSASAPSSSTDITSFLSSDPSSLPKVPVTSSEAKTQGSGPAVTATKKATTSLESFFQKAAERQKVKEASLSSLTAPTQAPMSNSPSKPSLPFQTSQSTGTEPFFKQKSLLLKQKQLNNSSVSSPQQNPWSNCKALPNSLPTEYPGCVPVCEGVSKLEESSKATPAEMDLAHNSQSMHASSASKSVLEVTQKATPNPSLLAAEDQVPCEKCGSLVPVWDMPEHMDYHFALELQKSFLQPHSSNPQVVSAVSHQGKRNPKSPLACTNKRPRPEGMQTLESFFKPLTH
#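 Pol eta (10 nM) was preincubated with compounds for 15 min at room temperature, after which fluorescent replication substrate (50 nM final) was added to start the reaction. Fluorescence was read kinetically at 0 and 10 min.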
# Pol kappa inh-1: inhibitors of human DNA polymerase kappa | purified Pol kappa, fluorescent DNA synthesis assay, 10 min | Potency, µM (highest dose often 107 µM), without a hit: at the highest dose activity, negative = inhibition, most hits filed as inhibitors | 400,000 compounds, 0.53% hits | Q9UBT6; also: % is scaled to controls: 0 for no effect and ±100 for the full control effect
#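 Pol kappa 10 nM + cpd, 15 min RT; start w/ substrate 50 nM final; fluorescence kinetic read, 0 and 10 min. Neg ctrl: buffer, no enzyme.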
# FEN1 inhibitor: human FEN1 inhibition; AID 588795; 390,000 compounds, 0.35% hits; P39748; Recombinant FEN1 flap cleavage, fluorescence, 15 min; Potency, µM (highest dose often 114 µM), inactives show top-dose activity change, negative = inhibition, usual class: inhibitors; also: % is scaled to controls: 0 for no effect and ±100 for the full control effect; nearly all actives have a fitted effect of over 65% in size
#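 Nuclease activity of 10 nM FEN1 was measured after 15 min of room-temperature exposure to titrated compounds, by adding 50 nM flap substrate and reading plates at 0 and 15 min.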
# WRN helicase inh: inhibitors of human WRN helicase; WRN helicase unwinding, fluorescent forked duplex, kinetic; Potency, µM (highest dose often 114 µM), without a hit: top-dose activity change, negative = inhibition, most hits filed as inhibitors; AID 651768; 360,000 compounds, 0.46% hits; also: % is scaled to controls: 0 for no effect and ±100 for the full control effect; nearly all actives have a fitted effect of over 55% in size
#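 Primary qHTS, 1536-well format. 20 nM WRN + compound, 15 min RT; start with 100 nM forked fluorophore/quencher duplex, 2 mM ATP (final); kinetic read ex 525/em 598 nm.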
# POLB inh: DNA polymerase beta (human) inhibition; P06746; Pol beta primer extension/strand displacement, fluorescence kinetic; Potency, µM (series often up to 114 µM), without a hit: top-dose activity change, negative = inhibition, usual class: inhibitors; 340,000 compounds, 1.3% hits; also: % is scaled to controls: 0 for no effect and ±100 for the full control effect
#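 10 nM enzyme + cpd, 15 min RT; start with substrate 50 nM final; read 0 min and after 10 min RT. Corrected, normalized data; 4-parameter Hill curve fit.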
# Pol kappa inh-2: confirmation of human DNA polymerase kappa inhibitors; shares compounds with Pol eta inh-1; purified Pol-kappa, fluorescent strand-displacement substrate; Potency, µM, most hits filed as inhibitors; 920 compounds, 76% hits; AID 720501
# Pol eta inh-2: Pol eta (human) inhibition, cherry-pick confirmation. AID 720502. Pol eta primer extension, TAMRA/BHQ fluorescence, 10 min. 2,600 compounds, 64% hits. shares compounds with Pol eta inh-1. Potency, µM, usual class: inhibitors
# * hit, by the source's call; u = inconclusive; x = no result shown; ! = not active in a repeat; [ ] = another dose, or the depositor's remark. The list is not random: actives were taken first. Their share in the collection is about 2.4%. Calls follow the shape of the dose curve; as a rule, active = well fitted curve in the direction sought with a large enough effect; inconclusive = small, poorly fitted or top-dose-only effect, or another doubt; inactive = no such curve, though single readings can be large; an effect the other way counts as inactive or inconclusive. Potency is read from the fitted curve at half-maximal effect.
SMILES,POLI inh,Pol eta inh-1,Pol kappa inh-1,FEN1 inhibitor,WRN helicase inh,POLB inh,Pol eta inh-2,others
CC(=O)Nc1ccc(NC(=O)CSc2ccc(-c3cccs3)nn2)cc1,-26%,-3%,-5%,-7%,-8%,-13%,x,
CC(=O)Nc1ccc(S(=O)(=O)N(C)c2ccc(OCCOc3cccc(C)c3)cc2)cc1,32µM*,20µM*,u,10%,u,x,u,Pol kappa inh-2=38*
Cc1ccc(OCC(=O)N/N=C\c2ccc(-c3cccc(C(=O)O)c3)o2)c(C)c1,u,3.5µM*,50µM*,-17%,u,20µM*,30*,
COc1ccc(NC(=O)Cn2cc(S(=O)(=O)Cc3ccc(F)cc3)c3ccccc32)cc1OC,u,50µM*,-20%,-3%,x,-25%,x,Pol kappa inh-2=u
CCOC(=O)/C=C/C(=O)Nc1ccc(S(=O)(=O)Nc2nccs2)cc1,25µM*,45µM*,-39%,2%,-8%[11.6 µM],-2%,u,
CSc1ccc(C2C(C#N)=C(N)Oc3c2ccc(=O)c2c(C)oc(C)c32)cc1 (stereo not drawn),u,11µM*,50µM*,u,u,u,u,
O=C(Nc1ncnc2sc3c(c12)CCCC3)c1ccncc1,36%,-20%,9%,-2%,1%,8%,x,
CCOc1cc(/C=C2\CCCC(C(=O)C(F)(F)F)=C2O)ccc1O,8%,u,0%,u,-33%,50µM*,x,Pol kappa inh-2=75*
CCOC(=O)C1OC1C(=O)N[C@@H](CC(C)C)C(=O)NCCC(C)C (stereo partly drawn),x,x,19%[60.1 µM],x,x,x,x,
O=C(C[n+]1ccc2ccccc2c1)c1ccc(O)c(O)c1,u,x,u,11%,x,x,x,
Cc1cc(=O)oc2c(CN3CCCC3)c(O)c(Cl)cc12,-19%,u,-24%,3%,-12%,u,x,
Nc1cc(C(=O)OCC(=O)NCc2ccco2)ccc1Cl,u,18µM*,-27%,7%,-21%[57.1 µM],u,u,
CC(C)NS(=O)(=O)c1ccc2[nH]c3nc(SCC(=O)Nc4ccc(F)c(F)c4)nnc3c2c1,79µM*,x,79µM*,-2%,x,x,u,
O=C(O)c1cc(S(=O)(=O)N2CCN(S(=O)(=O)c3ccc4ccccc4c3)CC2)ccc1Br,u,18µM*,-36%,-10%,-11%[11.6 µM],x,48*,Pol kappa inh-2=17*
O=C(COc1ccc(Cl)cc1Cl)NC(=S)Nc1ccccc1C(=O)O,x,x,x,x,x,-1%,x,
O=C1/C(=C/c2ccc(C(=O)O)cc2)CCC/C1=C\c1ccc(C(=O)O)cc1,u,8.9µM*,0%,12%,-25%[57.1 µM],-9%,30*,
Cc1cccc(OCc2nnc(SCC(=O)Nc3ccc(C)cc3C)o2)c1,9%,-14%,-13%,12%,x,1%,x,
Cc1nnc(SCc2nc3sc(C(=O)O)c(C)c3c(=O)[nH]2)s1,20µM*,22µM*,89µM*,u,-23%,0%,43*,
NCC(O)COc1cccc2ccccc12 (stereo not drawn),x,x,7%[19.4 µM],x,x,x,x,
O=[N+]([O-])c1ccc(NN=Cc2cccc3ccccc23)cc1,11%,8%,4%,-12%,-5%,x,x,
CCc1ccc(NC(=O)CSc2nc3c([nH]c4ccccc43)c(=O)n2C)cc1,26%,-10%,-6%[60.1 µM],19%,x,1%,x,
CN(C)CCCn1c2c3ccccc3ccc2c2oc(=O)c3ccccc3c21,14µM*,u,50µM*!,3.2µM*,-5%[11.6 µM],x,u,
CCOCCCn1c(SCc2nc3sc(C(=O)O)c(C)c3c(=O)[nH]2)nnc1-c1ccc(Cl)cc1,50%,-21%,-5%,9%,-21%,-11%,x,
CCCCc1cc(=O)oc2c(CN3CCCC3)c(O)ccc12,14%,3%,-5%,1%,2%,-2%,x,
COc1cccc(C2C(C(=O)Nc3ccc(Cl)cc3)=C(C)Nc3c(C(=O)Nc4ccccc4)cnn32)c1OC (stereo not drawn),4%,-28%,-24%,-2%,x,-14%,x,
SMILES,POLI inh,Pol eta inh-1,Pol kappa inh-1,FEN1 inhibitor,WRN helicase inh,POLB inh,Pol eta inh-2,others
CC(C)(C)OC(=O)N1CCC(c2c(C(=O)NCCN3CCOCC3)cnn2-c2ccc(F)cc2F)CC1,12%,1%,2%,21%,x,0%,x,
CCN(CC)c1ccc(C=C2C(=O)OC(C)(C(C)(C)C)OC2=O)cc1 (stereo not drawn),u,-13%,2%,-13%,u,14%,x,
O=C(Nc1ccc(-c2nc3ccccc3s2)c(O)c1)c1ccc(Br)cc1,14%,-24%,-5%,-3%,x,-1%,x,
COc1ccc2cc([S+]([O-])Cc3ncc(C)c(OC)c3C)nc2c1,x,x,4%[60.1 µM],x,x,x,x,
Cc1c(Cl)cnc(NC(=O)COC(=O)[C@@H](NC(=O)c2ccco2)C(C)C)c1Cl,u,50µM*,-17%,-20%,-8%[11.6 µM],x,u,Pol kappa inh-2=u
O=C(O)C1CC=CCC1C(=O)N1CCc2ccccc21 (stereo not drawn),0%,u,u,-5%,-11%[57.1 µM],20µM*,u,
O=C(CSc1ccncc1)Nc1ccc(S(=O)(=O)Nc2nccs2)cc1,28µM*,18µM*,u,u,-30%,2%,48*,
Cc1ccccc1N1C(S)=C(C#N)C(=O)NC1c1ccco1 (stereo not drawn),22µM*,28µM*,-44%,-18%,-8%[11.6 µM],28µM*,u,
N#C/C(=C/c1ccccc1)c1nn(CCO)c(N)c1C#N,12%,-1%,-1%,5%,-5%,7%,x,
CN(C)CCCNc1nc(-c2ccccc2)nc2ccccc12,18%,-23%,-1%,-13%,-3%,3%,x,
C#CCN1C(=O)S/C(=C\c2ccc(-c3ccc(Cl)c(C(=O)O)c3)o2)C1=O,u,14µM*,35µM*,u,-4%[11.6 µM],u,u,
Cc1ccc(C(c2ccc(C)o2)c2cccc([N+](=O)[O-])c2O)o1,u,18µM*,u,-19%,u,u,85*,
COc1ccc(-c2nn(CCC(=O)O)cc2/C=C2\SC(N)=NC2=O)cc1,-18%,5.6µM*,79µM*,-17%,u,9%,27*,Pol kappa inh-2=21*
COc1ccccc1C(=O)NCCn1cc(SCC(=O)Nc2ccccc2F)c2ccccc21,-9%,-16%,-4%,u,x,23%,x,
COc1cc(/C=N/NC(=O)C(Cc2c[nH]c3ccccc23)NC(=O)OCc2ccccc2)cc([N+](=O)[O-])c1O (stereo not drawn),u,20µM*,u,-16%,u,50µM*,u,
